TDP1 cell noCPT: qHTS for Inhibitors of human tyrosyl-DNA phosphodiesterase 1 (TDP1): qHTS in cells in absence of CPT. DT40 Tdp1-/- hTDP1 cells, no CPT, ATP luminescence, 48 h. Potency, µM (doses to about 46.2 µM), without a hit: top-dose activity change, negative = growth inhibition, usual class: inhibitors. actives 15% (n = 420,000). AID 686978, 2013; note: potency is the fitted concentration of half-maximal effect; nearly all actives have a fitted effect of over 55% in size
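Compound effects on proliferation are scored in DT40 Tdp1-/-;hTDP1 cells in the absence of CPT. ATP levels (CellTiter-Glo luminescence) are recorded after a ≥48 hr, 37 °C incubation.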
HT1080 IDH1KD tx: HT-1080 IDH1 knockdown cell toxicity (counter line). AID 686971. Potency, µM (top dose mostly 46.1 µM), inactives show top-dose activity, negative = toxicity, actives largely listed as cytotoxic. HT-1080 IDH1 knockdown viability, ATP luminescence, 48 h. actives 2% (n = 360,000);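 note: potency is the fitted concentration of half-maximal effect; 0% = DMSO wells and -100% = cell-free medium wells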
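In this qHTS, HT-1080 cells depleted of IDH1 are exposed for 48 h at 37 °C to compound titrations. Toxicity is scored from CellTiter-Glo luminescence, with DMSO as full viability and medium alone as none.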
HT1080-NT tox: kills 2HG-producing HT-1080-NT fibrosarcoma cells | HT-1080-NT fibrosarcoma viability, CellTiter-Glo ATP luminescence, 48 h | Potency, µM (doses to about 46.1 µM), for inactives: at the highest dose activity, negative = less viability, usual class: cytotoxic | actives 1.6% (n = 360,000);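 note: NT is the 2HG producing partner of a matched IDH1 knockdown line; potency is the fitted concentration of half-maximal effect; 0% = DMSO-treated cells and -100% = media-only wells without cells; nearly all actives have a fitted effect of over 55% in size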
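Toxicity toward the 2HG-producing NT line was scored as %Activity, normalised to DMSO and no-cell wells, from CellTiter-Glo luminescence after 48 hours' treatment.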
ALOX12 inh: blocks human arachidonate 12S-lipoxygenase | purified 12hLO, xylenol orange hydroperoxide absorbance | Potency, µM (doses to about 108 µM), for the others: top-dose activity change, negative = inhibition, usual class: inhibitors | actives 1.1% (n = 580,000); note: potency is the fitted concentration of half-maximal effect
Target sequence (P18054 whole entry, looked up): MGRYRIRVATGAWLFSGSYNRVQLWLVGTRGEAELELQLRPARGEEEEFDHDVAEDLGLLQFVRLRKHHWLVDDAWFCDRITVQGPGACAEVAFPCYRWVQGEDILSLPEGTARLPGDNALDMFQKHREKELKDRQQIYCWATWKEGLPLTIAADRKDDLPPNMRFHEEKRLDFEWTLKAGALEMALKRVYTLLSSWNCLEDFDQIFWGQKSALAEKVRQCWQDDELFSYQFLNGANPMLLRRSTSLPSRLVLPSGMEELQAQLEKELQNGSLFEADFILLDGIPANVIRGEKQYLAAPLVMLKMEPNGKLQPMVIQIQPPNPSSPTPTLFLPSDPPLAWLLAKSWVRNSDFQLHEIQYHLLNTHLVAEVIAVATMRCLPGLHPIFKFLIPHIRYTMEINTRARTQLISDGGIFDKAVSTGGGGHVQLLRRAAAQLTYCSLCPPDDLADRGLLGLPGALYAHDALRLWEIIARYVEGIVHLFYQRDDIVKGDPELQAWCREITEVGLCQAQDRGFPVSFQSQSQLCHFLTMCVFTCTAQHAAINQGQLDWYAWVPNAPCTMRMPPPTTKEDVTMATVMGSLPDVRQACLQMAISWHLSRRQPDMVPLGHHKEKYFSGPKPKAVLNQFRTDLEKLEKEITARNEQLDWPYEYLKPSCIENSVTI
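Hydroperoxide product was detected by ferrous iron/xylenol orange as the 573 to 405 nm absorbance ratio. Arachidonic acid at 40 uM (final) was turned over for 30 min at room temperature by 150 nM human 12hLO, pH 7.0 Hepes buffer, after 15 min compound preincubation.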
IL1B secr inh: inflammasome signaling inhibition, IL-1 beta readout | actives 4.7% (n = 360,000) | AID 743279 | activity change, % at 57.5 µM | THP-1 LPS/ATP IL-1B secretion, AlphaLISA, 16 h; stronger effect = lower value; in the data active = activity change below about -50%; inconclusive = mostly about -30% to -49%
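Secreted IL-1B measured by AlphaLISA bead assay after 16 h compound exposure of THP-1 cells; compounds (final up to 57.5 uM) added 1 h before LPS (250 ng/mL) and ATP (1.25 mM) stimulation; lower signal means less secretion.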
DT40 TDP1 CPT: growth inhibition of DT40 Tdp1-/-;hTDP1 cells with camptothecin (screen for TDP1 inhibitors) | chicken DT40 Tdp1-/-;hTDP1 cells + 20 nM CPT, ATP luminescence, 48 h | Potency, µM (doses to about 46.2 µM), for inactives: at the top dose activity change, negative = growth inhibition, most hits filed as inhibitors | actives 12% (n = 420,000); note: potency is the fitted concentration of half-maximal effect; nearly all actives have a fitted effect of over 55% in size
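Cell growth measured by CellTiter-Glo luminescence after a minimum 48 h, 37 C compound exposure with 20 nM CPT in Tdp1-knockout DT40 cells stably expressing hTDP1, seeded 400/well; qHTS titration format.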
* hit, by the source's call; i = inactive; ? = inconclusive; . = no result given; ! = not active in a repeat; [ ] = dose if it differs, or a comment. Only a selection was taken, and hits are over-represented in it overall. Unless noted, calls come from the whole dose curve; as a rule, active = well fitted curve in the direction sought with a large enough effect; inconclusive = small, poorly fitted or top-dose-only effect, or another doubt; inactive = no such curve, though single readings can be large; an effect the other way counts as inactive or inconclusive. Unless noted, % is set by controls: 0 for no effect and ±100 for the full control effect.

SMILES	TDP1 cell noCPT	HT1080 IDH1KD tx	HT1080-NT tox	ALOX12 inh	IL1B secr inh	DT40 TDP1 CPT
COC[C@@H]1CN(S(=O)(=O)Cc2ccccc2)C[C@H]1c1ccncc1	.	.	.	4.5%	.	.
CCOC(=O)c1ccc(NC(=O)CCCn2c(=O)c3cccn3c3ccccc32)cc1	?	.	.	-28.4%	.	?
O=C(C1CCN(c2nnc(N3CCCC3=O)s2)CC1)N1CCN(c2cccc(C(F)(F)F)c2)CC1	1.84µM*	-10.7%	-11.2%	1.4%	36.0	8.2µM*
Nc1cccc(C(=O)/C=C/c2ccc(F)cc2)c1	.	.	.	-12.1%	.	.
COc1cc(C(=O)NCCNC(=O)c2cn(C)c3ccccc23)cc(OC)c1OC	.	.	.	9.4%	.	.
Cc1ccccc1Cn1nc(C)c(NC(=O)C2c3ccccc3Oc3ccccc32)c1C	14.6µM*	6.5%	-1.0%	7.6%	16.6	11.6µM*
CC(=C\C(=O)O)/C(=C\c1ccc(Br)cc1)C(=O)O	.	.	.	-55.3%	.	.
C=CCS/C(N)=N\N=C\c1cc(Br)cc([N+](=O)[O-])c1O	7.31µM*	-17.3%	-13.4%	-14.6%	8.7	?
Cc1ccc(/C=C/C(=O)c2ccccc(=O)c2O)c(C)c1	20.6µM*	18.4µM*	20.6µM*	31.6µM*	-103.6*	14.6µM*
CC(=O)N1CCC(N(CCCN2CCC(C)CC2)C(=O)Nc2cccc(C)c2C)CC1	.	.	.	-8.0%	.	.
NC(=NCCCCCCN=C(N)/N=C(\N)Nc1ccc(Cl)cc1)/N=C(\N)Nc1ccc(Cl)cc1	13µM*!	18.4µM*!	14.6µM*!	31.6µM*!	-100.0*!	16.4µM*!
O=C(NC(O)C(=O)c1ccc(Cl)cc1)c1ccc(Br)cc1 (configuration not stated)	.	.	.	-17.1%	.	.
CCOCCCNC(=O)C1CCN(S(=O)(=O)c2c(C)noc2/C=C\c2ccc(OC)cc2)CC1	1.4%	3.3%	0.0%	0.0%	21.5	-10.9%
CCC(C)NC(=O)N1CC(Oc2ccc(-c3noc(C4CCOCC4)n3)cc2)C1 (configuration not stated)	.	.	.	8.1%	.	.
OCCN1CCN(c2ncnc3ccc(Br)cc23)CC1	4.11µM*	-13.0%	0.2%	0.0%	-23.6	-89.4%
CCOC(=O)C1(CCOc2ccccc2)CCN(CCCn2cccn2)CC1	?	-5.3%	-3.3%	-13.9%	-12.3	?
Cc1ccc(Nc2cccc3ccccc23)cc1	.	.	.	-25.6%	.	.
Cc1ccc2nc(-c3ccc(NC(=O)COc4ccccc4)cc3)sc2c1	-12.9%	.	.	-20.3%	.	-11.4%
C=C1CCC[C@]2(C)C[C@H]3OC(=O)C(CNC(C)(CO)CO)[C@H]3CC12 (some centres not stated)	20.6µM*	?	-5.8%	9.0%	-96.2*	?
Cc1ccc(S(=O)(=O)N2C[C@@H]3CCCC[C@@H]3[C@@H](C)[C@H]2c2cn(Cc3ccccc3)c3ccccc23)cc1	7.31µM*	-2.1%	-1.9%	8.7%	5.1	6.51µM*
COc1ccc(C(=O)Nc2ccc(Nc3ccccc3)cc2)cc1[N+](=O)[O-]	20.6µM*	-16.6%	-26.1%	0.0%	-15.8	23.1µM*
N#C/C(=C(/O)CN1CCN(c2ccccc2F)CC1)c1nc(-c2ccc(Cl)cc2)cs1	?	0.0%	0.0%	-15.6%[57.4 µM]	-11.4	20.6µM*
COC(CNC(=O)CS(=O)Cc1nc(-c2ccccc2Cl)oc1C)OC (configuration not stated)	.	.	.	-2.8%	.	.
CC1(C(=O)Nc2ccc3c(c2)OCO3)Cc2c(-c3cccc(C(N)=O)c3)ccnc2O1 (configuration not stated)	4.11µM*	3.66µM*	?	-4.5%	14.8	2.91µM*
CCC(C)Sc1ccc(-c2nc3cc(C)ccn3c2NC2CCCCC2)cc1 (configuration not stated)	14.6µM*	?	20.6µM*	35.5µM*!	-65.7*!	23.1µM*
SMILES	TDP1 cell noCPT	HT1080 IDH1KD tx	HT1080-NT tox	ALOX12 inh	IL1B secr inh	DT40 TDP1 CPT
Cc1ccc(Cn2c(CN3CCC(C(=O)NCC(C)c4ccccc4)CC3)cc3ccccc32)cc1 (configuration not stated)	25.9µM*	.	.	-21.3%	.	?
COc1ccc(-c2nc3c(c(=O)[nH]c(=O)n3Cc3ccccc3)n2C)cc1	-6.6%	-3.2%	-5.7%	362.9%	-0.7	-4.0%
O=c1c(Cl)c(NCc2ccc(F)cc2)cnn1C12CC3CC(CC(C3)C1)C2	16.4µM*	-8.8%	-1.8%	6.6%	-10.6	16.4µM*
COCCN1C(=O)C(CC(=O)Nc2ccc(C(C)=O)cc2)SC1=Nc1ccccc1 (configuration not stated)	?	-9.6%	-16.5%	-0.6%	14.8	16.4µM*
O=C(OC(C(=O)NCC1CCCO1)c1ccccn1)c1cccs1 (configuration not stated)	-3.3%	13.8%	0.4%	-6.1%	-55.7*	-2.4%
Cc1ccc(-n2cc(CNC(C)c3cnn(C)c3)c(-c3ccc(F)cc3)n2)cc1 (configuration not stated)	20.6µM*	-24.5%	-1.8%	-15.5%	-1.3	18.4µM*
CN(C)S(=O)(=O)c1cccc(C(=O)Nc2ccc(N3CCOCC3)cc2)c1	-16.0%	-18.5%	-6.3%	?	23.6	-25.0%
CC(C)=CCN1CCNC(=O)C1CC(=O)NC(C)(C)c1cccc2ccccc12 (configuration not stated)	.	.	.	20.8%	.	.
COc1ccc(-c2csc(/C(C#N)=C\c3ccc(OC)c([N+](=O)[O-])c3)n2)cc1	?	8.9%	9.7%	-20.7%	6.1	?
O=C(CSc1ccccn1)c1ccc(C2CC2(Cl)Cl)cc1 (configuration not stated)	.	.	.	7.7%	.	.
O=C(CSCc1ccc(F)cc1)N1CCN(c2ccc(F)cc2)CC1	12.6µM*	-12.7%	1.1%	7.4%	-14.2	?
CCCn1c(C(C)Nc2nc(-c3ccc(C)cc3)cs2)nc2cc(Cl)c(Cl)cc21 (configuration not stated)	-36.5%	2.2%	7.0%	0.9%	35.9	?
Cc1nnc(NC(=O)CSc2cn(CCNC(=O)c3ccccc3)c3ccccc23)s1	?	-1.1%	0.0%	-2.0%	-10.6	-22.6%
CC(C)OC(=O)c1cc(C(=O)c2cc(F)ccc2O)coc1=N	-16.4%	-1.7%	-3.1%	-25.9%	15.5	-21.9%
Cc1ccc(C(=O)N2CCCC3(C2)NC(=O)N(Cc2ccc(Cl)cc2)C3=O)cc1F (configuration not stated)	.	.	.	-8.8%	.	.
Cc1cc(C)c(S(=O)(=O)NCCn2c(C)cnc2C2CC2)c(C)c1	.	.	.	12.4%	.	.
C/C(CC(=O)Nc1ccc(N(C)C)cc1)=N\NC(=O)c1ccc([N+](=O)[O-])cc1Cl	20.6µM*	-5.6%	-0.7%	0.3%	10.7	?
O=C(CNS(=O)(=O)c1cccs1)N1CCN(c2cccc(C(F)(F)F)c2)CC1	20.6µM*	.	.	-21.8%	.	16.4µM*
CCSc1ccc2nnc(-c3cccc(F)c3)n2n1	?	?	0.6%	?	-18.2	-24.8%
COc1ccc(NC(=O)c2c(N)no[n+]2[O-])c(OC)c1	-0.5%	-7.7%	-0.4%	-0.4%	-4.2	9.9%

Source: PubChem BioAssay
